{"source": "PubChem BioAssay (NCATS)", "note": "Inconclusive results are not listed. Unmarked numbers belong to inactive results. The source made the active and inactive calls. Calls come from the whole dose curve; as a rule, active = well fitted inhibition curve with a large enough effect; inconclusive = small, poorly fitted or top-dose-only effect; inactive = flat fitted curve, though single readings scatter. % is set by controls: 0 for no effect and ±100 for the full control effect; potency is the fitted concentration of half-maximal effect."}
{"target": "Calcium and integrin-binding protein 1 (Homo sapiens) (UniProt Q99828)", "sequence (Q99828 whole entry, looked up)": "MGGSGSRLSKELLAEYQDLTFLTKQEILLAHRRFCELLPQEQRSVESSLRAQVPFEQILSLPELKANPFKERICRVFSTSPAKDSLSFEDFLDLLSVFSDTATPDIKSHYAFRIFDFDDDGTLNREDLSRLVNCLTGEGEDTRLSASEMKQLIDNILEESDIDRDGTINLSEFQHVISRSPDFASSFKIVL", "assay": "Primary qHTS for Identification of Calcium Integrin Binding Protein 1 (CIB1) Competitor (AID 1508620); for activity change, negative = inhibition: top concentration of the series differs between compounds", "conditions": "CIB1-GST / FITC-alphaIIb peptide fluorescence polarization; series mostly up to 114 µM; activity change, negative = inhibition: at the top concentration", "method_in_brief": "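Fluorescence polarization competition: GST-tagged CIB1 (1 uM final) preincubated with compound 15 min at room temperature, then FITC-labelled alphaIIb peptide (100 nM final) added. After 15 min at room temperature, polarization read at Ex 480/Em 540.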", "units": {"activity change, negative = inhibition": "%"}}
{"smiles": "CN(C)CC(=O)NC1CCCc2c1cnn2-c1ccc(F)cc1F", "note": "(stereo not given)", "activity change, negative = inhibition": 0.923}
{"smiles": "Cn1cc2ccc(-c3ccc4ncnc(NCc5cccs5)c4c3)cc2n1", "activity change, negative = inhibition": 2.8}
{"smiles": "Cc1cc(C)nc(NC(=S)N2CCN(c3ccc4nsnc4c3)CC2)c1", "Potency": "50.1 µM (active)"}
{"smiles": "CC(C)(C)OC(=O)Cc1nnc(-c2nc3ccccc3[nH]2)o1", "activity change, negative = inhibition": -4.45}
{"smiles": "CC(C)c1ccccc1-c1nc2c(c(NCc3ccc(-c4cccnc4)cc3)n1)CNC2", "activity change, negative = inhibition": -1.1}
